Assay in all cases: peptide microarray binding signal (635 nm), min-max normalized on array (fraction of array maximum); higher = stronger binding
Assay [1] has as its target T1, HaloTag-ATRX ADD domain (163-292).
T1 chain: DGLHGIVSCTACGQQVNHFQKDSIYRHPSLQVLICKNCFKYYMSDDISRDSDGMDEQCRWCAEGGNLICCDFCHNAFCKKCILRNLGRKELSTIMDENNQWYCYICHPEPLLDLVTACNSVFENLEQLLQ
The gist of the method: (§1)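 Binding signal is the mean intensity of triplicate spots, min-max scaled within each library. Histone 13-mer peptide–cellulose conjugates were spotted in triplicate on nitrocellulose with a Cy3 tracer and blocked overnight at 4°C. Probing lasted 1 h at 4°C, either with biotin-labelled HaloTag reader fusions (10 nM to 1 μM) and streptavidin-Alexa Fluor 647 or with rabbit histone antibodies (1:10,000 to 1:2,000) and anti-rabbit Alexa 647. An Axon GenePix 4000B read signal at 635 nm and misprints at 532 nm.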

Assay [2] addresses HaloTag-ING2 PHD (mouse Ing2 200-280). The gist of the method:
as §1

Assay [3] concerns the target anti-H3K4me3 antibody ab8580. A digest of the protocol:
as §1

Assay [4] concerns the target anti-H3K9me3 antibody ab8898. A digest of the protocol: as §1
[5] abbreviates: peptide region: H3 112-124, peptide modifications: H3K115me3 H3R116me1, binder concentration: 1:2,000 dilution.
Setting [6] is: peptide region: H3 112-124, peptide modifications: H3K115me3 H3R116me1, binder concentration: 1:10,000 dilution.
[7] abbreviates: peptide region: H3 112-124, peptide modifications: H3K115me3 H3K122me2, binder concentration: 1:2,000 dilution.
Setting [8] is: peptide region: H3 112-124, peptide modifications: H3K115me3 H3K122me2, binder concentration: 1:10,000 dilution.
Setting [9] is: peptide region: H3 112-124, peptide modifications: H3K115me3 H3R116me2s, binder concentration: 1:2,000 dilution.
[10] abbreviates: peptide region: H3 112-124, peptide modifications: H3K115me3 H3R116me2s, binder concentration: 1:10,000 dilution.
The mark [11] stands for this setting: peptide region: H4 1-13, binder concentration: 1:2,000 dilution.
Where [12] appears, read: peptide region: H4 1-13, binder concentration: 1:10,000 dilution.
Setting [13] is: peptide region: H4 1-13, peptide modifications: H4K5ac H4K8ac H4K12ac, binder concentration: 1:2,000 dilution.
[14] abbreviates: peptide region: H4 1-13, peptide modifications: H4K5ac H4K8ac H4K12ac, binder concentration: 1:10,000 dilution.

The source of these data is the supplement of paper PMC4022240.

± gives the standard deviation.

B1: H3 112-124 I H A Kme3 Rme V T I M P K D I (peptide)
chain: IHAKRVTIMPKDI
As for B1, the “peptide microarray binding signal” value stood at 0.0052 ± 0.00018 in assay [1] (peptide region: H3 112-124, peptide modifications: H3K115me3 H3R116me1, binder concentration: 50 nM); 0.00929 ± 0.00049 in assay [1] (peptide region: H3 112-124, peptide modifications: H3K115me3 H3R116me1, binder concentration: 500 nM); 0.0491 ± 0.0085 in assay [2] (peptide region: H3 112-124, peptide modifications: H3K115me3 H3R116me1, binder concentration: 10 nM); 0.07016 ± 0.00021 in assay [2] (peptide region: H3 112-124, peptide modifications: H3K115me3 H3R116me1, binder concentration: 100 nM); 0.0275 ± 0.0037 in assay [3] (setting [5]); 0.0305 ± 0.0067 in assay [3] (setting [6]). Further, the “peptide microarray binding signal” value in assay [4] (setting [5]) turned out to be 0.0215 ± 0.0033; in assay [4] (setting [6]), 0.0113 ± 0.0013.

B2: H3 112-124 I H A Kme3 R V T I M P Kme2 D I (peptide)
chain: IHAKRVTIMPKDI
Take B2: the “peptide microarray binding signal” value came to 0.00464 ± 6.3e-05 in assay [1] (peptide region: H3 112-124, peptide modifications: H3K115me3 H3K122me2, binder concentration: 50 nM); 0.009477 ± 4.6e-05 in assay [1] (peptide region: H3 112-124, peptide modifications: H3K115me3 H3K122me2, binder concentration: 500 nM); 0.0436 ± 0.0022 in assay [2] (peptide region: H3 112-124, peptide modifications: H3K115me3 H3K122me2, binder concentration: 10 nM); 0.0676 ± 0.0025 in assay [2] (peptide region: H3 112-124, peptide modifications: H3K115me3 H3K122me2, binder concentration: 100 nM); 0.0196 ± 0.00059 in assay [3] (setting [7]); 0.0182 ± 0.0013 in assay [3] (setting [8]). Further, the results for the “peptide microarray binding signal” value in assay [4] (setting [7]) and in assay [4] (setting [8]) were 0.0246 ± 0.0043 and 0.00894 ± 0.00038, respectively.

B3: H3 112-124 I H A Kme3 Rme2s V T I M P K D I (peptide)
chain: IHAKRVTIMPKDI
As for B3, the “peptide microarray binding signal” value in assay [1] (peptide region: H3 112-124, peptide modifications: H3K115me3 H3R116me2s, binder concentration: 50 nM) turned out to be 0.00351 ± 6.2e-05; in assay [1] (peptide region: H3 112-124, peptide modifications: H3K115me3 H3R116me2s, binder concentration: 500 nM), 0.00576 ± 0.00044; in assay [2] (peptide region: H3 112-124, peptide modifications: H3K115me3 H3R116me2s, binder concentration: 10 nM) it was 0.0107 ± 0.00099; in assay [2] (peptide region: H3 112-124, peptide modifications: H3K115me3 H3R116me2s, binder concentration: 100 nM), 0.0126 ± 0.0027; in assay [3] (setting [9]) it was 0.00608 ± 0.0018; in assay [3] (setting [10]), 0.0069 ± 0.00085. Besides, the “peptide microarray binding signal” value in assay [4] (setting [9]) worked out at 0.0055 ± 0.00076; in assay [4] (setting [10]), 0.00386 ± 0.00058.

B4: H4 1-13 S G R G K G G K G L G K G (peptide)
chain: SGRGKGGKGLGKG
Regarding B4, the “peptide microarray binding signal” value in assay [1] (peptide region: H4 1-13, binder concentration: 50 nM) turned out to be 0.00834 ± 0.00028; in assay [1] (peptide region: H4 1-13, binder concentration: 500 nM), 0.018 ± 0.0011; in assay [2] (peptide region: H4 1-13, binder concentration: 10 nM), 0.0037 ± 0.00019; in assay [2] (peptide region: H4 1-13, binder concentration: 100 nM), 0.00928 ± 0.00099; in assay [3] (setting [11]) it was 0.000189 ± 2e-06; in assay [3] (setting [12]), 0.00417 ± 0.00056. The “peptide microarray binding signal” value came to 0.00211 ± 0.00074 in assay [4] (setting [11]) and 0.00306 ± 0.00014 in assay [4] (setting [12]).

B5: H4 1-13 S G R G Kac G G Kac G L G Kac G (peptide)
chain: SGRGKGGKGLGKG
B5: the “peptide microarray binding signal” value stood at 0.00417 ± 0.00038 in assay [1] (peptide region: H4 1-13, peptide modifications: H4K5ac H4K8ac H4K12ac, binder concentration: 50 nM); 0.00538 ± 0.00043 in assay [1] (peptide region: H4 1-13, peptide modifications: H4K5ac H4K8ac H4K12ac, binder concentration: 500 nM); 0.00418 ± 0.00011 in assay [2] (peptide region: H4 1-13, peptide modifications: H4K5ac H4K8ac H4K12ac, binder concentration: 10 nM); 0.00645 ± 0.00041 in assay [2] (peptide region: H4 1-13, peptide modifications: H4K5ac H4K8ac H4K12ac, binder concentration: 100 nM); 0.00128 ± 0.00011 in assay [3] (setting [13]); 0.001541 ± 1.5e-05 in assay [3] (setting [14]). Further, the figures for the “peptide microarray binding signal” value in assay [4] (setting [13]) and in assay [4] (setting [14]) were 0.000695 ± 4.8e-05 and 0.001441 ± 1.4e-05, respectively.
